Screens from PubChem.
This is one part of a sample in which hits are shown more often than they occur.
ST2 IL33 inh: blocks human ST2 binding to IL-33 | AID 1259354 | AlphaLISA ST2-Fc/biotin-IL-33 interaction, 1 h | Q01638 | 78,000 tested, 2.3% active | inhibition, % for hits at 17 µM; in the data active = inhibition above about 30%
Target sequence (Q01638 whole entry, looked up): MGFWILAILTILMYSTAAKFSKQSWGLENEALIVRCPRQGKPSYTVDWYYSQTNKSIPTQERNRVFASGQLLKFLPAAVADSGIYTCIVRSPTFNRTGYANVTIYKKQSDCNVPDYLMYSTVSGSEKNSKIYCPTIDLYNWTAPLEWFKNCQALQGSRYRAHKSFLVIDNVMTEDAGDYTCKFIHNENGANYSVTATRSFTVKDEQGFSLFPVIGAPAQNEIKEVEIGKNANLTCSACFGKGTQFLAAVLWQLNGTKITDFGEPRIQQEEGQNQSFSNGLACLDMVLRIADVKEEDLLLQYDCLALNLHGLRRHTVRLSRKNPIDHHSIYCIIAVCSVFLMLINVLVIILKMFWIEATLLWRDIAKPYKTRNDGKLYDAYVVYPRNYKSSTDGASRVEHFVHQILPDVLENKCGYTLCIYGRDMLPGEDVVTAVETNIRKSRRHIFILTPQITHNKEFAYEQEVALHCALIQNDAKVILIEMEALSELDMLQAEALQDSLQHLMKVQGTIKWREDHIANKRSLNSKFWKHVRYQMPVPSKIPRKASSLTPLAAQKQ
Numbers without * were called inactive; i = inactive.

SMILES	ST2 IL33 inh
N#CC1=C(N)n2c(s/c(=C\c3ccco3)c2=O)=C(C#N)C1c1ccco1 (stereo not drawn)	37%*
O=C1NC(=Nc2ccccn2)SC1Cc1ccc(Cl)cc1 (stereo not drawn)	i
COc1ccc(C2=NN(CN3C(=O)C(=O)c4ccccc43)C(c3ccc(OC)cc3)C2)cc1 (stereo not drawn)	36%*
CCN1CCN(C(=O)CCc2nc(-c3ccc(C)cc3)no2)CC1	i
N#Cc1ccc(-c2ccccc2)nc1SCC(=O)c1ccc(O)c(O)c1	i
CC(C)Oc1ccc(NC(=O)c2ccc([N+](=O)[O-])cc2Cl)cc1	i
CN(C(=O)c1cc(-c2ccc(Cl)cc2)on1)c1ccccc1	i
COc1ccc(/C=C2\N=C(c3ccc(C)cc3)OC2=O)cc1Br	i
c1ccc(Cc2nc(C3CCCN(Cc4ccco4)C3)n[nH]2)cc1 (stereo not drawn)	i
O=C1CSC(c2ccc(Cl)cc2Cl)N1c1ccccc1 (stereo not drawn)	i
CC1CCCN(CC(O)COc2ccc(C3CCCCC3)cc2)C1 (stereo not drawn)	i
COc1ccc(Cc2nnc(NC(=O)NCc3ccccn3)s2)cc1OC	i
COc1ccc2ccc(OCc3nc(C(=O)N4CCC(NC(C)=O)C4)co3)cc2c1 (stereo not drawn)	i
CCCCn1c(CN(C)Cc2ccc3nsnc3c2)cnc1S(=O)(=O)CC	i
O=C(NCCCO)/C(=C/c1ccc2c(c1)OCO2)NC(=O)c1ccc(Br)cc1	i
N#Cc1ccc(-c2ccncc2)nc1SCc1ccc(F)cc1	34%*
COC(=O)[C@@H]1Cc2ncn(C(C)C)c2CN1C(=O)c1ccc(F)cc1	i
CCOc1cc(/C=C2/NC(=O)NC2=O)ccc1OCc1ccccc1C#N	i
CC1=NN(c2ccccc2)C(=O)C1C(=O)c1ccc(F)cc1 (stereo not drawn)	37%*
O=C(CN1C(=O)C2CCCCN2C(=O)c2ccccc21)NCc1ccc(F)cc1 (stereo not drawn)	37%*
Cc1c(Cl)c(C)c([N+](=O)[O-])c(O)c1C=Nc1cccc(O)c1	i
Cc1cccn2c(=O)c3cc(C(=O)N4CCN(c5ccccc5F)CC4)n(C)c3nc12	i
CCCCNc1ncnc2sc3c(c12)CCCCC3	i
COc1ccccc1-c1ncnn1-c1sc2c(c1C#N)CCCCC2	48%*
CCc1ccc2nc(N3CCC(C(=O)NCC4CCCO4)CC3)sc2c1 (stereo not drawn)	i
SMILES	ST2 IL33 inh
Cc1ccc(C)c(S(=O)(=O)N=C(c2ccc(Cl)cc2)N(C)C)c1	78%*
Cc1ccc(N=Cc2nc(-c3ccc(Br)cc3)oc2O)c(C)c1	i
OCCN=c1scc(-c2ccc(Br)cc2)n1-c1ccccc1	39%*
Cc1cc(C(=O)NC(CCC(=O)O)C(=O)O)c(C)o1 (stereo not drawn)	i
Cc1ccc(-c2noc([C@@H]3C[C@H](NC(=O)CSCC(=O)O)CN3C)n2)cc1	i
COc1ccc(NC2CCCN(C3CCN(c4ccccc4C)CC3)C2)cc1OC (stereo not drawn)	34%*
CN1CCN(C(=O)CN2C(=O)S/C(=C\c3ccc(Cl)cc3)C2=O)CC1	i
CC(NC(=O)c1ccc(Cl)cc1)c1ccccc1 (stereo not drawn)	i
COc1cc([N+](=O)[O-])cc(CN2CCN(c3cc(C)ccc3C)CC2)c1O	41%*
CC(=O)Nc1ccc(C(C)(c2ccccc2)c2ccc(NC(C)=O)cc2)cc1	i
O=C1NC(=Nc2ccccc2Cl)SC1(CO)CO	i
CC12C(=O)N(c3ccc(Oc4ccc(Cl)cc4)cc3)C(=O)C1C1C=CC2C1 (stereo not drawn)	i
CC(C)c1ccc(NC(=O)CN2N=NC3C(=O)N(c4ccc(Cl)cc4)C(=O)C32)cc1 (stereo not drawn)	i
Cc1ccc(Cn2cc(CCC(=O)O)c3ccccc32)cc1	i
Cc1nc2cc(CCO)ccc2s1	i
COc1ccc(-n2nc(C(=O)NC3CC3)c3c4ccccc4n(C)c3c2=O)cc1Cl	i
Cc1ccccc1NC1=CC(=O)CC(C)(C)C1	i
CC(=O)c1ccc(N2N=C(C)/C(=C/c3ccc(-c4cccc([N+](=O)[O-])c4)o3)C2=O)cc1	i
CC(=O)c1ccc(NC(=O)O[C@@H]2CO[C@H]3[C@@H]2OC[C@@H]3NC(=S)Nc2ccccc2)cc1	41%*
CCOc1ccc(-c2csc(/C(C#N)=C/c3ccc(OC)cc3)n2)cc1	54%*
COc1ccc(NC(=O)[C@H]2[C@H](C(=O)O)[C@H]3C=C[C@@H]2C3)cc1	i
Cc1cc(C)n(S(=O)(=O)c2cc(C)c(Cl)cc2Cl)n1	i
Cc1ccc(NC(=O)c2cc3cc(Br)cc(Br)c3oc2=N)cc1	i
CC(C)(CC(=O)O)CC(=O)N1Cc2[nH]cnc2C[C@H]1c1nc(-c2ccc3c(c2)OCO3)no1	i
COc1cc(NC(=O)c2ccc(-c3ccccc3)cc2)c(OC)cc1Cl	i
SMILES	ST2 IL33 inh
NS(=O)(=O)c1ccc(CCNC(=O)c2ccccc2NC(=O)C2=CSCCO2)cc1	i
CCc1ccc(Nc2nnc(C)c(=O)[nH]2)cc1	i
Cc1ccc(C2C3=C(CCCC3=O)Nc3nc(SCc4ccccc4)[nH]c(=O)c32)cc1 (stereo not drawn)	i
Cc1nonc1OCC(C)(C)Nc1ccc(C(F)(F)F)cc1[N+](=O)[O-]	36%*
CCOC(=O)c1c(NC(=O)c2ccc(S(=O)(=O)N3CCCC3)cc2)sc2c1CCN(C)C2	i
O=C(O)c1ccc(C(=O)O)c(-c2ccccc2)c1	i
COc1ccc(Cl)cc1NC(=O)C(Cc1ccccc1)N1C(=O)C2C3C=CC(C3)C2C1=O (stereo not drawn)	i
CC(C)c1ccc(N(C(=O)c2c(F)cccc2F)C2C=CS(=O)(=O)C2)cc1 (stereo not drawn)	i
O=C(NC1CC(=O)N(Cc2ccc(F)cc2)C1)c1ccccc1-c1ncn[nH]1 (stereo not drawn)	i
COc1cc(/C=C2\SC(=Nc3c(C)n(C)n(-c4ccccc4)c3=O)NC2=O)ccc1O	i
O=C(CN1C(=O)CCc2cc(S(=O)(=O)N3CCCC3)ccc21)NCCc1nc2ccc(F)cc2[nH]1	i
CC1=NN(c2cccc(F)c2)C(=O)/C1=C/c1ccc(N(C)C)cc1	i
c1ccc2c(c1)CCCC2NCc1cn[nH]c1-c1cc2ccccc2o1 (stereo not drawn)	i
O=C(CSc1nnc(Cc2cc(=O)[nH]c(=O)[nH]2)n1-c1ccccc1)N1CCOCC1	i
C=Cc1cccc(CN2CCC3(CC2)CCN(C(=O)COC)CC3)c1	i
CCOc1ccc(NC2=CC(=NS(=O)(=O)c3ccc(OCC)cc3)c3ccccc3C2=O)cc1	93%*
CN(C)c1ccc(/C=C/c2nc(=O)c3ccccc3o2)cc1	55%*
O=C(Nc1cccc(Cl)c1)c1cccc(N2C(=O)C=CC2=O)c1	i
CCc1ccc(N(CC(=O)NCc2ccccc2OC)S(C)(=O)=O)cc1	i
COc1ccc2c(=O)c(-c3ccccc3Cl)c(C(F)(F)F)oc2c1	i
COc1cc(C2Nc3ccc4ccccc4c3C3=C2C(=O)CC(C)(C)C3)cc(OC)c1OC(C)=O (stereo not drawn)	i
CCCCOC(=O)Nc1ccccc1F	i
Oc1c(C=NCCc2ccccc2)[nH]c2ccc(Br)c(Cl)c12	32%*
CCOc1ccc(C2CC(c3cccc(Br)c3)n3nc(N)nc3N2)cc1 (stereo not drawn)	i
C=CCc1cccc2cc(C(=O)Nc3ccc(C)c(C)c3)c(=O)oc12	i
SMILES	ST2 IL33 inh
Cc1ccccc1-n1cc(-c2ccnc(NC3CCNCC3)n2)cn1	i
Cc1ccc(Nc2nnc(C)c(=O)[nH]2)c(C)c1	i
Cc1nn(S(=O)(=O)c2ccc(Br)cc2)c(C)c1Sc1ccccc1	i
COc1cc(-c2ncnn2-c2sc3c(c2C#N)CCCCC3)cc(OC)c1OC	i
Fc1ccc(C(Nc2ccccn2)c2c[nH]c3ccccc23)cc1 (stereo not drawn)	i
CCOc1cc(/C=C2/C(=O)N(c3ccccc3)N=C2C)ccc1O	i
O=C1c2ccccc2C(=O)C1c1nc2ccccc2[nH]1	i
O=C(NC1CCCCCC1)c1cc2c(=O)oc3ccccc3c2s1	i
